Measured values published in PubChem BioAssay (NCI).
This is part of a sample that, as a whole, favours compounds with a hit. Of some 83,000 tested, about 20% had one in any assay.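 Each cell line was grown in a 96-well plate and treated with one concentration of compound for 48 hours. Values below 10 were considered active.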 Values without a mark were called inactive. Active and inactive are the calls of the source.

Key:
Assay in all cases: NCI-60 one-dose screen, 48 h (100 = growth as untreated, 0 = no growth, -100 = all killed)
Conditions in all cases: 10 µM unless noted
DU-145 prostate = system: DU-145 prostate
K-562 leukemia = system: K-562 leukemia
MALME-3M melanoma = system: MALME-3M melanoma
MDA-MB-231 breast = system: MDA-MB-231 breast
RXF 393 renal = system: RXF 393 renal
SF-268 CNS = system: SF-268 CNS
SF-295 CNS = system: SF-295 CNS
SF-539 CNS = system: SF-539 CNS
UACC-257 melanoma = system: UACC-257 melanoma
M14 melanoma = system: M14 melanoma

| Structure (SMILES) | growth (DU-145 prostate) | growth (K-562 leukemia) | growth (MALME-3M melanoma) | growth (MDA-MB-231 breast) | growth (RXF 393 renal) | growth (SF-268 CNS) | growth (SF-295 CNS) | growth (SF-539 CNS) | growth (UACC-257 melanoma) | growth (M14 melanoma) |
| --- | --- | --- | --- | --- | --- | --- | --- | --- | --- | --- |
| CC(=O)N1N=C(c2cc3ccccc3oc2=O)CC1c1cn(-c2ccccc2)nc1-c1ccc(C)cc1 (stereo not given) | 103% | 103% | 92.3% | 94.4% | 98.8% | 98.7% | 100% | 90.1% | 99.4% | 101% |
| CCN(CC)c1ccc(/C=N/NC(=O)c2ccc(S(N)(=O)=O)cc2)c(O)c1 | 31.1% | 12.4% | -1.7% (active) | 34% | -4.11% (active) | 20.5% | 12.6% | 5% (active) | -10.2% (active) | 1.08% (active) |
| COc1ccc2[nH]cc(-c3nn4cc(-c5ccncc5)nc4s3)c2c1 | 88.8% | 28.5% | 86.3% | 82.3% | 96% | 86.9% | 62.8% | 88.3% | 109% | 82.8% |
| Cc1ccc(/C(N)=N/C(N)=N/c2nc3ccccc3s2)cc1 | 96.5% | 82.5% | 110% | 89.9% | 103% | 103% | 32.9% | 108% | 111% | 107% |
| Clc1ccc2c(N/N=C/c3c[nH]c4ccccc34)ccnc2c1 | -90.2% (active) | -22.1% (active) | -95.8% (active) | -83.5% (active) | -87.2% (active) | -58.4% (active) | -85.3% (active) | -86.7% (active) | -91.8% (active) | -89.3% (active) |
| CCN(CC)S(=O)(=O)c1ccc(-c2nc(C(Cl)Cl)nc3cc(C)nn23)cc1 | 15.9% | 8.36% (active) | -7.09% (active) | -0.482% (active) | 13.3% | 56.1% | 48% | 50.7% | 59.3% | 4.27% (active) |
| C=C(C)[C@@H]1CC[C@]2(COP(=O)(OCC)OCC)CC[C@]3(C)[C@H](CC[C@@H]4[C@@]5(C)CC[C@H](OP(=O)(OCC)OCC)C(C)(C)[C@@H]5CC[C@]43C)[C@@H]12 | 69.7% | 19.6% | 50.8% | 50.7% | 45.3% | 64.6% | 14.6% | 70.5% | 46.8% | 51.6% |
| O=C1Nc2ccccc2/C1=C/c1ccc(OCC(=O)c2ccccc2)cc1 | 99.5% | 88.9% | 98.4% | 96.2% | 101% | 96.4% | 107% | 90.6% | 105% | 95.7% |
| CC1(C)C=Cc2cc(/C(N)=N/C(N)=N/c3nc4ccccc4s3)ccc2O1 | 94.9% | 57.6% | 104% | 77.5% | 103% | 93.2% | 81.6% | 97.3% | 104% | 103% |
| COc1ccccc1/C=C1\Oc2ccc(O)c(O)c2C1=O | 98.4% | 95.6% | 102% | 94.9% | 90.2% | 102% | 112% | 91.8% | 101% | 95.4% |
| CC1=C(C)C(=O)C(Nc2ccc3c(c2)OCCO3)=C(Br)C1=O | 107% | 4.46% (active) | 122% | 88.3% | 100% | 97.8% | 94.7% | 105% | 102% | 106% |
| CCCCN1C(=O)/C(=c2\sc3n(c2=O)C2C(NN=3)N(CC)C(=O)N2CC)c2cccc(C)c21 (stereo not given) | 37.6% | 15% | 54.5% | 60% | 11.9% | 56.2% | 29.1% | -7.82% (active) | 89.4% | 27% |
| O=C(Nc1cc(C(F)(F)F)cc(C(F)(F)F)c1)Nc1ccc2oc(=O)ccc2c1 | 18.3% | 13.7% | -26.4% (active) | -9.24% (active) | 39.7% | 21.1% | 0.342% (active) | 21.4% | 1.17% (active) | 18.1% |
| CN1CCN(Cc2ccc(NC(=O)c3cncc(C#Cc4cnc5ccc(O[C@@H]6CCOC6)nn45)c3)cc2C(F)(F)F)CC1 | -91.1% (active) | -12.6% (active) | -89.6% (active) | -73.2% (active) | -79.1% (active) | -68.3% (active) | -88.5% (active) | -89% (active) | -74.6% (active) | -86.3% (active) |
| COc1ccc(CC(C)=C(c2ccc(OCCN3CCCC3)cc2)c2ccc(OCCN3CCCC3)cc2)cc1 | -88.6% (active) | 1.41% (active) | -82.9% (active) | -83.9% (active) | -95.3% (active) | -64.4% (active) | -87.7% (active) | -90.1% (active) | -86.6% (active) | -87.5% (active) |
| CN1CCN(c2ccc(Nc3nc(NCCNC(=O)c4ccc(F)cc4)c4sccc4n3)cc2)CC1 | 87.8% | 19.8% | -54.2% (active) | 59.4% | 14.1% | 73.8% | 61% | -64.7% (active) | 0.258% (active) | -10.1% (active) |
| C/C(=C(/C)C1CC1CCNC1CCC(NC(=O)OC(C)(C)C)CC1)c1ccccc1 (stereo not given) | 84.6% | 0.99% (active) | 36.6% | 72.9% | 42.7% | 84.7% | 77.8% | 63.5% | 55.4% | 21.3% |
| N#Cc1c(-c2cccs2)c(C#N)c(=O)n(Cc2nc3ccccc3[nH]2)c1N | 111% | 101% | 107% | 82.4% | 94.4% | 104% | 107% | 97.7% | 110% | 98.4% |
| Cn1cc(-c2nc(N)nnc2-c2c[nH]c3ccc(Br)cc23)c2cc(F)ccc21 | 96.4% | 56.4% | 94.2% | 90.2% | 93.6% | 86.9% | 106% | 95.1% | 109% | 102% |
| c1ccc(-c2cn3c(-c4c[nH]c5ccccc45)csc3n2)cc1 | 94% | 36.5% | 69.6% | 61.7% | 83.2% | 79.6% | 77.6% | 81.9% | 54.2% | 73% |
| O=C(CCCCCCNC(=O)C(O)(O)C(F)(F)F)Nc1ccc(-c2ccccc2)cc1 | 12% | 9.55% (active) | 3.09% (active) | 25% | -45% (active) | -4.51% (active) | -32.1% (active) | 19.7% | 14.8% | 20.7% |
| CCOC(=O)c1cnc2c(-c3ccc(Cl)c(Cl)c3)cnn2c1 | 104% | 21.7% | 75.7% | 81.5% | 79.7% | 92.7% | 82.9% | 85.9% | 81.9% | 60% |
| O=C(O)CC1CCN(c2ccc3nnc(Cl)n3n2)CC1 | 107% | 105% | 102% | 112% | 109% | 100% | 102% | 102% | 109% | 94.6% |
| CC1=C(C)C(=O)C(Nc2cccc(C(=O)OC(C)(C)C)c2)=C(Cl)C1=O | 103% | 21.6% | 94.4% | 48.9% | 103% | 92% | 105% | 96.6% | 91.4% | 83.3% |
| C#CCOc1ccccc1C(OC(=O)c1ccccc1)C(=O)NC(C)(C)C(C)(C)C (stereo not given) | 108% | 78.3% | 76.4% | 80.8% | 74.6% | 93.5% | 70.3% | 102% | 81.6% | 89.4% |
| C/C(=N\NC(=O)Nc1ccccc1)c1nnn(-c2ccc([N+](=O)[O-])cc2)c1C | 105% | 113% | 108% | 106% | 78.2% | 103% | 108% | 99.9% | 108% | 105% |
